Results taken from the antibiotic and cytotoxicity screens of Wong et al. (2023).
Screen size: about 39,000 compounds; about 500 (1.3%) were called active. This is one part of a sample in which actives are shown more often than they occur.

These compounds were tested on S. aureus RN4220 (assay: growth inhibition call (relative growth <= 0.2)). Conditions: 50 µM.
For `C[C@@H](NS(=O)(=O)c1cccc(F)c1)C(=O)O`, the growth inhibition call was “inactive”. For `C[C@@H]1CN([C@@H](C)CO)C(=O)CCCn2nncc2CO[C@H]1CN(C)C(=O)Nc1cccc(C(F)(F)F)c1`, the growth inhibition call was “inactive”. In the case of `Cc1ccc(S(=O)(=O)N(C)C[C@H]2Oc3c(NC(=O)C4CC4)cccc3C(=O)N([C@H](C)CO)C[C@@H]2C)cc1`, the growth inhibition call is reported as “inactive”. In the case of `CCC(=C(CC)c1ccc(O)cc1)c1ccc(O)cc1`, the growth inhibition call is reported as “inactive”. For `C[C@@H]1CN([C@H](C)CO)C(=O)c2cc(NC(=O)Nc3ccc4c(c3)OCO4)ccc2O[C@@H](C)CCCCO[C@H]1CN(C)Cc1ccc(C(=O)O)cc1`, the growth inhibition call was “inactive”. `COc1ccc2c3c([nH]c2c1)[C@H](CO)N(Cc1ccc(cc1)Cl)C[C@]13CCN(CCc2ccccc2)CC1` was tested, and the growth inhibition call was “inactive”. In the case of `C[C@@H]1CN([C@@H](C)CO)C(=O)Cc2cc(NC(=O)Cc3cn(C)c4ccccc34)ccc2O[C@H]1CN(C)Cc1ccc(Oc2ccccc2)cc1`, the growth inhibition call is reported as “inactive”. `O=C(C[C@@H]1CC[C@H]2[C@@H](COC[C@H](O)CN2C(=O)Nc2cccc(F)c2)O1)NCCCN1CCOCC1` was tested, and the growth inhibition call was “inactive”. For `Cc1onc(-c2ccccc2)c1C(=O)NC1C(=O)N2C1SC(C)(C)C2C(=O)[O-].[Na+]` (stereo not drawn), the growth inhibition call was “active”. For `CCCN(C)C[C@H]1OCCCC[C@@H](C)Oc2ccc(NC(=O)Nc3ccc(C(F)(F)F)cc3)cc2C(=O)N([C@@H](C)CO)C[C@H]1C`, the growth inhibition call was “inactive”. With `O=C(CCc1cn(CC(=O)N2CCC3(CC2)C(=O)NCN3c2ccccc2)nn1)NO` the growth inhibition call was “active”. For `C[C@@H]1CCCCO[C@@H](CN(C)C(=O)NC2CCCCC2)[C@@H](C)CN([C@H](C)CO)C(=O)c2cc(NC(=O)Nc3cccc4ccccc34)ccc2O1`, the growth inhibition call was “inactive”. With `Cc1noc(C)c1NC(=O)N(C)C[C@@H]1OCCCC[C@@H](C)Oc2ccc(NC(=O)Cc3ccccc3)cc2C(=O)N([C@@H](C)CO)C[C@@H]1C` the growth inhibition call was “inactive”. `O=C1CN(/N=C/c2ccc([N+](=O)[O-])o2)C(=O)N1` was tested, and the growth inhibition call was “active”. In the case of `COc1ccc(NC(=O)Nc2ccc3c(c2)C(=O)N([C@@H](C)CO)C[C@@H](C)[C@H](CN(C)Cc2ccc(C(=O)O)cc2)OCCCC[C@H](C)O3)cc1`, the growth inhibition call is reported as “inactive”. In the case of `COC(=O)[C@@H](N)Cc1ccc(-n2cc(CCC(=O)NO)nn2)cc1`, the growth inhibition call is reported as “active”. For `COc1cc2nc(N3CCCN(Cc4ccccc4)CC3)nc(NC3CCN(Cc4ccccc4)CC3)c2cc1OC`, the growth inhibition call was “inactive”. With `Cn1cnc(CCNC(=O)C[C@H]2CC[C@@H]3[C@H](COC[C@H](O)CN3C(=O)Nc3ccc(C(F)(F)F)cc3)O2)c1` the growth inhibition call was “active”. With `C[C@@H]1CN([C@@H](C)CO)C(=O)c2c(c3ccccc3n2C)-c2ccccc2CO[C@H]1CN(C)Cc1ccc(C(=O)O)cc1` the growth inhibition call was “inactive”. With `C[C@@H]1CN([C@@H](C)CO)S(=O)(=O)c2ccc(Br)cc2O[C@H]1CN(C)S(=O)(=O)c1ccc(F)cc1` the growth inhibition call was “inactive”. With `C[C@@H]1CCCCO[C@H](CN(C)C)[C@H](C)CN([C@H](C)CO)C(=O)c2cc(NS(=O)(=O)c3cn(C)cn3)ccc2O1` the growth inhibition call was “inactive”. In the case of `COc1ccc(S(=O)(=O)Nc2cccc3c2O[C@@H](CN(C)C(=O)NC(C)C)[C@@H](C)CN([C@@H](C)CO)C3=O)cc1`, the growth inhibition call is reported as “inactive”. With `COc1cc(C)c(C=CC=CC=CC=CC(=O)O)c(C)c1C` the growth inhibition call was “inactive”. With `O=C(O)c1cnc(N2CCCC2)nc1` the growth inhibition call was “inactive”. For `C[C@@H]1CN([C@@H](C)CO)C(=O)c2cc(NC(=O)NC3CCCCC3)ccc2O[C@@H](C)CCCCO[C@H]1CN(C)S(=O)(=O)c1ccc(F)cc1`, the growth inhibition call was “inactive”. In the case of `C=c1ccc(C)cc1=C1NN=C(NC(=O)c2ccc(S(=O)(=O)N(CCOC)CCOC)cc2)O1`, the growth inhibition call is reported as “inactive”. For `C[C@@H]1CN([C@@H](C)CO)C(=O)c2cc(NS(C)(=O)=O)ccc2O[C@@H]1CN(C)C(=O)Nc1ccc2c(c1)OCO2`, the growth inhibition call was “inactive”. With `O=C(C[C@@H]1CC[C@@H]2[C@H](COC[C@@H](O)CN2C(=O)Nc2cc(Cl)cc(Cl)c2)O1)N1CCOCC1` the growth inhibition call was “active”. For `COc1ccc(S(=O)(=O)N(C)C[C@@H]2Oc3cc(C4=CCCC4)ccc3S(=O)(=O)N([C@@H](C)CO)C[C@H]2C)cc1`, the growth inhibition call was “inactive”. `C[C@H](CO)N1C[C@H](C)[C@@H](CN(C)C(=O)NC2CCCCC2)Oc2ccc(NC(=O)Nc3cccc4ccccc34)cc2C1=O` was tested, and the growth inhibition call was “inactive”. `CC(C)NC(=O)Nc1ccc2c(c1)CC(=O)N([C@@H](C)CO)C[C@@H](C)[C@@H](CN(C)S(=O)(=O)c1ccc(F)cc1)O2` was tested, and the growth inhibition call was “inactive”. With `Cn1cncc1[C@@](N)(c1ccc(Cl)cc1)c1ccc2c(c1)c(-c1cccc(Cl)c1)cc(=O)n2C` the growth inhibition call was “active”. `Cc1noc(C)c1NC(=O)Nc1cccc2c1O[C@H](CN(C)Cc1ccc(C(=O)Nc3ccccc3N)cc1)[C@H](C)CN([C@@H](C)CO)C2=O` was tested, and the growth inhibition call was “inactive”. With `O=C(C[C@@H]1CC[C@@H]2[C@H](COC[C@@H](O)CN2C(=O)c2ccccc2F)O1)N1CCN(c2ccccc2)CC1` the growth inhibition call was “inactive”. `COc1ccc2c3c([nH]c2c1)[C@H](CO)N(Cc1ccc(cc1)Cl)C[C@]13CN(CCc2ccccc2)C1` was tested, and the growth inhibition call was “active”. For `O=C(C[C@@H]1CC[C@H]2[C@@H](COC[C@H](O)CN2C(=O)Nc2ccc(Cl)cc2)O1)NCCc1ccncc1`, the growth inhibition call was “inactive”. `CCn1cc(C(=O)O)c(=O)c2cc(F)c(N3CCNCC3)cc21` was tested, and the growth inhibition call was “active”. With `C[C@H]1CN([C@@H](C)CO)C(=O)c2cc(NC(=O)Nc3ccc(C(F)(F)F)cc3)ccc2O[C@@H]1CN(C)C(=O)Nc1ccc2c(c1)OCO2` the growth inhibition call was “inactive”. `COc1ccc(S(=O)(=O)Nc2ccc3c(c2)C(=O)N([C@@H](C)CO)C[C@H](C)[C@H](CN(C)CC2CC2)O3)cc1` was tested, and the growth inhibition call was “inactive”. For `CN(C)c1ccc(O)c2c1C[C@@H]1C[C@@H]3[C@@H](N(C)C)C(=O)C(C(N)=O)=C(O)[C@]3(O)C(=O)[C@H]1C2=O`, the growth inhibition call was “inactive”. For `O=C(C[C@H]1CC[C@H]2[C@@H](COC[C@H](O)CN2C(=O)Nc2ccc(C(F)(F)F)cc2)O1)NCCc1ccncc1`, the growth inhibition call was “active”. For `c1n[nH]nc1SSc1cn[nH]n1`, the growth inhibition call was “active”. `COc1ccc(NC(=O)Nc2ccc3c(c2)C(=O)N([C@H](C)CO)C[C@@H](C)[C@H](CN(C)CC2CC2)OCCCC[C@@H](C)O3)cc1` was tested, and the growth inhibition call was “inactive”. In the case of `CC(C)(ON=C(C(=O)NC1C(=O)N2C(C(=O)[O-])=C(C[n+]3ccccc3)CSC12)c1csc(N)n1)C(=O)O` (stereo not drawn), the growth inhibition call is reported as “inactive”. `C[C@H]1CN([C@@H](C)CO)C(=O)Cc2cc(NS(=O)(=O)c3cn(C)cn3)ccc2O[C@H]1CN(C)C(=O)NC1CCCCC1` was tested, and the growth inhibition call was “inactive”. With `COCC(=O)N(C)C[C@H]1Oc2cc(C#Cc3cccnc3)ccc2S(=O)(=O)N([C@@H](C)CO)C[C@@H]1C` the growth inhibition call was “inactive”. With `C[C@H](CO)N1C[C@H](C)[C@H](CN(C)Cc2ccc(Cl)c(Cl)c2)Oc2ccc(NC(=O)Nc3ccccc3)cc2CC1=O` the growth inhibition call was “inactive”. For `O=C(O)[C@@H]1CCCCN1`, the growth inhibition call was “inactive”. With `C[C@H]1CN([C@@H](C)CO)C(=O)c2cc(C#CCN(C)C)cnc2O[C@@H]1CN(C)Cc1cccc(C(=O)O)c1` the growth inhibition call was “inactive”. `COC(=O)N/N=C/c1ccc([N+](=O)[O-])o1` was tested, and the growth inhibition call was “inactive”. In the case of `C[C@@H]1CCCCO[C@@H](CN(C)S(=O)(=O)c2ccc(F)cc2)[C@@H](C)CN([C@@H](C)CO)C(=O)c2cc(NC(=O)Cc3ccccc3)ccc2O1`, the growth inhibition call is reported as “inactive”. `C[C@@H]1CN([C@H](C)CO)C(=O)c2cc(-c3ccncc3)cnc2O[C@H]1CN(C)C(=O)Nc1ccc2c(c1)OCO2` was tested, and the growth inhibition call was “inactive”. With `C[C@H](CO)N1C[C@H](C)[C@H](CN(C)C(=O)Nc2ccc(C(F)(F)F)cc2)Oc2ccc(NC(=O)Cn3cnnn3)cc2CC1=O` the growth inhibition call was “inactive”. `Cc1noc(C)c1NC(=O)N(C)C[C@H]1OCCCC[C@@H](C)Oc2ccc(NS(=O)(=O)c3ccc(Cl)cc3)cc2C(=O)N([C@@H](C)CO)C[C@@H]1C` was tested, and the growth inhibition call was “inactive”. In the case of `CC(=O)O[C@H]1C[C@@]2(C)[C@@H](C[C@@H](O)[C@H]3[C@@]4(C)CC[C@@H](O)[C@@H](C)[C@H]4CC[C@@]32C)C1=C(CCC=C(C)C)C(=O)O`, the growth inhibition call is reported as “active”. For `COc1cc2nc(N3CCCN(Cc4ccccc4)CC3)nc(Nc3ccc(F)c(Cl)c3)c2cc1OC`, the growth inhibition call was “inactive”. In the case of `COc1ccc(S(=O)(=O)N(C)C[C@@H]2Oc3c(NS(=O)(=O)c4ccc(C)cc4)cccc3C(=O)N([C@H](C)CO)C[C@@H]2C)cc1`, the growth inhibition call is reported as “inactive”. For `C[C@H](CO)N1C[C@H](C)[C@@H](CN(C)Cc2ccc(Oc3ccccc3)cc2)Oc2ccc(NS(=O)(=O)c3ccc(F)cc3)cc2C1=O`, the growth inhibition call was “inactive”. In the case of `C[C@H]1CN([C@@H](C)CO)C(=O)c2c(c3ccccc3n2C)-c2ccccc2CO[C@H]1CN(C)Cc1ccc(C(=O)O)cc1`, the growth inhibition call is reported as “inactive”. With `CCCCc1nn(-c2ccccc2C(F)(F)F)c(=O)n1Cc1ccc(-c2ccccc2S(=O)(=O)NC(=O)c2sccc2C)cc1` the growth inhibition call was “active”. `CC(=O)Oc1cc(-c2coc3cc(OC(C)=O)c(OC(C)=O)c(OC(C)=O)c3c2=O)cc(OC(C)=O)c1OC(C)=O` was tested, and the growth inhibition call was “inactive”. `Clc1ccc(COC(Cn2ccnc2)c2ccc(Cl)cc2Cl)c(Cl)c1.O=[N+]([O-])O` (stereo not drawn) was tested, and the growth inhibition call was “inactive”. With `COc1ccc(S(=O)(=O)N(C)C[C@@H]2OCc3cnnn3CCCC(=O)N([C@@H](C)CO)C[C@H]2C)cc1` the growth inhibition call was “inactive”.
